Measurements reported in publication PMC7862700, “An all-to-all approach to the identification of sequence-specific readers for epigenetic DNA modifications on cytosine”.

Columns and labels:
Experiment in all cases: DAPPL (digital affinity profiling via proximity ligation, sequencing); 10 mM Tris-HCl pH 7.5, 50 mM NaCl, 1 mM DTT, 4% glycerol, room temperature, 30 min; GST-TFs on glutathione beads, 16-mer random dsDNA library, 0.1% formaldehyde crosslink after washing; high values mean tight binding
FLI1 = molecular target: T1, FLI1 (Homo sapiens, UniProt Q01543 1-452); settings: protein: recombinant; tags: N-terminal GST; dsDNA, one strand shown
T1 sequence: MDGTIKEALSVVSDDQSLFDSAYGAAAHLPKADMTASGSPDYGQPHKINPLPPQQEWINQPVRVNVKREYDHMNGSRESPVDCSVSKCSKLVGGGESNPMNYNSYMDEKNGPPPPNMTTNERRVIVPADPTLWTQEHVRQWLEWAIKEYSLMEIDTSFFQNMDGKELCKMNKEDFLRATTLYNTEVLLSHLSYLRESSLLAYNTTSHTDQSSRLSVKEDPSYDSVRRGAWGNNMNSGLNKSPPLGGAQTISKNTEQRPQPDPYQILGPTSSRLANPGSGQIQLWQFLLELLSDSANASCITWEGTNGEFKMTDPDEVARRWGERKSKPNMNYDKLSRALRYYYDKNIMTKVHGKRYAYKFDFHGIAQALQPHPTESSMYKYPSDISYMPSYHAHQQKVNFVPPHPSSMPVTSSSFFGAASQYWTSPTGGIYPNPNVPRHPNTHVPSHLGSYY
Outline: (§1)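 GST fusions of human transcription factors were expressed in yeast and captured with glutathione beads. Once given DNA barcodes and pooled alongside a tag-only sample, they were incubated for 30 min at room temperature with 200 nmole of a random double-stranded 16-mer DNA library in Tris/NaCl/DTT/glycerol buffer, then washed, crosslinked (0.1% formaldehyde), proximity-ligated, PCR-amplified and sequenced on an Illumina NextSeq500. The binding signal of each hexamer is its read frequency for a factor divided by its frequency for the tag-only sample.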

ELK1 = molecular target: T2, ELK1 (Homo sapiens, UniProt P19419 1-428); settings: protein: recombinant; tags: N-terminal GST; dsDNA, one strand shown
T2 sequence: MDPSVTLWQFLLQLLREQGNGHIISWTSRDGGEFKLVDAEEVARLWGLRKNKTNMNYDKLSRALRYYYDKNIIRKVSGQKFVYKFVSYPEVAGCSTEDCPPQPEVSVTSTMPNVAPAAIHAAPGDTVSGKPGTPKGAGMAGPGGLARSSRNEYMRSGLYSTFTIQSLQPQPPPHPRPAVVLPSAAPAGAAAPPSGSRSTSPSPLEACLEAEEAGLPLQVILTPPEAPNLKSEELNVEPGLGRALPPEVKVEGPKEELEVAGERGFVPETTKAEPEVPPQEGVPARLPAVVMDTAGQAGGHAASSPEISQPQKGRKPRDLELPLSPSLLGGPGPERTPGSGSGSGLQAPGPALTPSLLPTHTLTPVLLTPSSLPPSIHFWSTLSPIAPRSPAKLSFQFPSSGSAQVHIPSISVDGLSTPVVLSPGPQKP
Outline: as §1

GABPA = molecular target: T3, GABPA (Homo sapiens, UniProt Q06546 1-454); settings: protein: recombinant; tags: N-terminal GST; dsDNA, one strand shown
T3 sequence: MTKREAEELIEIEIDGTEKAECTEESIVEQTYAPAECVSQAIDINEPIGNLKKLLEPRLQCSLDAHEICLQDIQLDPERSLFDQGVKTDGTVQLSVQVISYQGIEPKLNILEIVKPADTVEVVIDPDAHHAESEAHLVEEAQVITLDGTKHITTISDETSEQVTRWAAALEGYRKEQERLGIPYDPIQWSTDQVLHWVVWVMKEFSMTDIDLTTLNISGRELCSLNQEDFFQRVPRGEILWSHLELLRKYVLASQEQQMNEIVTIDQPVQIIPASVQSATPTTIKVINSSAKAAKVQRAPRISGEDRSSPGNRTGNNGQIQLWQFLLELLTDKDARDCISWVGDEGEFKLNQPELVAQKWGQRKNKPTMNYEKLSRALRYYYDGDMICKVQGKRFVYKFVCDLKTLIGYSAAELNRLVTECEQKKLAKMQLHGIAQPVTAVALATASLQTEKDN
Outline: as §1

ERG = molecular target: T4, ERG (Homo sapiens, UniProt P11308 1-479); settings: protein: recombinant; tags: N-terminal GST; dsDNA, one strand shown
T4 sequence: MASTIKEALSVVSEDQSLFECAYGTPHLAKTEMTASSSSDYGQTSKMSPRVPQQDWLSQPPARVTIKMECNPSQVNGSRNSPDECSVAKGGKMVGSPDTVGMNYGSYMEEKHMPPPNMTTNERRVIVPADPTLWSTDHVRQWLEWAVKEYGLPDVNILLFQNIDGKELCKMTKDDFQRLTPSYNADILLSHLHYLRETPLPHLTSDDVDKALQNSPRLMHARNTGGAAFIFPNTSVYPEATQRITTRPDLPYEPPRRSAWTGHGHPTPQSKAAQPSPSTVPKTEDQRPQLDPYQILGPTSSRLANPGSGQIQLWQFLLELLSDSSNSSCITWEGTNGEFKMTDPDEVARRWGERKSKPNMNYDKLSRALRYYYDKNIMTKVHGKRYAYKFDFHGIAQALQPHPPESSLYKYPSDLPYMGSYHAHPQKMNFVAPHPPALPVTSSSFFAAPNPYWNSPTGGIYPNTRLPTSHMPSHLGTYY
Outline: as §1

ELF1 = ELF1 (Homo sapiens, UniProt P32519 1-619); settings: protein: recombinant; tags: N-terminal GST; dsDNA, one strand shown
ELF1, sequence (P32519 whole entry): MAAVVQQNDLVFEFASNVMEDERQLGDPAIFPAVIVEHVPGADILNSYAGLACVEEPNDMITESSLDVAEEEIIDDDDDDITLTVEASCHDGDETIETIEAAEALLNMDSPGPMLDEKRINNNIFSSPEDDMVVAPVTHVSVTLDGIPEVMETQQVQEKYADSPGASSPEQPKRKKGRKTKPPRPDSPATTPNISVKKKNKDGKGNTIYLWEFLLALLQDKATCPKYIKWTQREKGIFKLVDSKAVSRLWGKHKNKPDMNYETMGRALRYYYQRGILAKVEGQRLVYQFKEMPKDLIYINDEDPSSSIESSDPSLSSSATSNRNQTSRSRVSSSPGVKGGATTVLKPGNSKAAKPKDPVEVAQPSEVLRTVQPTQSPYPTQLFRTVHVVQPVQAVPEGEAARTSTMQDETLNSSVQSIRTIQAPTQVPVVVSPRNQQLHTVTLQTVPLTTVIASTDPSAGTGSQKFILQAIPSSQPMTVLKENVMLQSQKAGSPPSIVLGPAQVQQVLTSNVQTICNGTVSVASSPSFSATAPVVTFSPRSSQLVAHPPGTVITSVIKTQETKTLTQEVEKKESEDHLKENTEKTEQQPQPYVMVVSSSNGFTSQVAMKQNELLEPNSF
Outline: as §1

EHF = molecular target: T5, EHF (Homo sapiens, UniProt Q9NZC4 1-300); settings: protein: recombinant; tags: N-terminal GST; dsDNA, one strand shown
T5 sequence: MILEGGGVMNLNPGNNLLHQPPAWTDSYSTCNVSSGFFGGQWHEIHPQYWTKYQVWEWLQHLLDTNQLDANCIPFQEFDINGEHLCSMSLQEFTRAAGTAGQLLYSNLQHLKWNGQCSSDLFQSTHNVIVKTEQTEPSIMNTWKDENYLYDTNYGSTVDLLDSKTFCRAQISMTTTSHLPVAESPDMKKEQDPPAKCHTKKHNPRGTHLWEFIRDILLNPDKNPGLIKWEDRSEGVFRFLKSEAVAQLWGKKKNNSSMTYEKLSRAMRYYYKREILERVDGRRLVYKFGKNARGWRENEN
Outline: as §1

SPI1 = SPI1 (Homo sapiens, UniProt P17947 1-270); settings: protein: recombinant; tags: N-terminal GST; dsDNA, one strand shown
Outline: as §1

SPIB = SPIB (Homo sapiens, UniProt Q01892 1-262); settings: protein: recombinant; tags: N-terminal GST; dsDNA, one strand shown
SPIB, sequence (Q01892 whole entry): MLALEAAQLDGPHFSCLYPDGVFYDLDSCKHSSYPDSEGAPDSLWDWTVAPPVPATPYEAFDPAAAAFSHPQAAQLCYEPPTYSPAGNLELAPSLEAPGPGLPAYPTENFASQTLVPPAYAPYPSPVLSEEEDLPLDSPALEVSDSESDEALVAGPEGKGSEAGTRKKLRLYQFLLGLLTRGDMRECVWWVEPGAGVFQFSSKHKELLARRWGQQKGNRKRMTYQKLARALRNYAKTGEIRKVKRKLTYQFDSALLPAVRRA
Outline: as §1

ELK3 = molecular target: T6, ELK3 (Homo sapiens, UniProt P41970 1-407); settings: protein: recombinant; tags: N-terminal GST; dsDNA, one strand shown
T6 sequence: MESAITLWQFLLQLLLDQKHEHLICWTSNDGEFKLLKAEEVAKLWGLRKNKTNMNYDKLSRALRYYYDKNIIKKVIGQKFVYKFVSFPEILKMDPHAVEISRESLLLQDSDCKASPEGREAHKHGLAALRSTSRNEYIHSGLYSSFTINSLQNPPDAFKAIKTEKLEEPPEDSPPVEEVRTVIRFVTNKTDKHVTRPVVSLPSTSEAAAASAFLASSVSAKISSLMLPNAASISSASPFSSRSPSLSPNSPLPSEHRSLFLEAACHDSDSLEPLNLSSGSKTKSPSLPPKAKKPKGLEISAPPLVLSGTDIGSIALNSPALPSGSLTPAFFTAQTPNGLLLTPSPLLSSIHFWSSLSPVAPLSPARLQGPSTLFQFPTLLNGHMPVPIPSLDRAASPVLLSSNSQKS
Outline: as §1

FEV = molecular target: T7, FEV (Homo sapiens, UniProt Q99581 1-238); settings: protein: recombinant; tags: N-terminal GST; dsDNA, one strand shown
T7 sequence: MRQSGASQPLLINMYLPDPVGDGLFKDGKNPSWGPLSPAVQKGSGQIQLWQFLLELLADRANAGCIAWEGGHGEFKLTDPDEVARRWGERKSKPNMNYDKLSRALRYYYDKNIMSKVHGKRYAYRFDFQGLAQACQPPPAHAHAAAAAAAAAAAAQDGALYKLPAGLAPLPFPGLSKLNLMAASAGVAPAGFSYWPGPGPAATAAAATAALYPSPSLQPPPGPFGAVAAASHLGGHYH
Outline: as §1

ETV5 = ETV5 (Homo sapiens, UniProt P41161 1-510); settings: protein: recombinant; tags: N-terminal GST; dsDNA, one strand shown
ETV5, sequence (P41161 whole entry): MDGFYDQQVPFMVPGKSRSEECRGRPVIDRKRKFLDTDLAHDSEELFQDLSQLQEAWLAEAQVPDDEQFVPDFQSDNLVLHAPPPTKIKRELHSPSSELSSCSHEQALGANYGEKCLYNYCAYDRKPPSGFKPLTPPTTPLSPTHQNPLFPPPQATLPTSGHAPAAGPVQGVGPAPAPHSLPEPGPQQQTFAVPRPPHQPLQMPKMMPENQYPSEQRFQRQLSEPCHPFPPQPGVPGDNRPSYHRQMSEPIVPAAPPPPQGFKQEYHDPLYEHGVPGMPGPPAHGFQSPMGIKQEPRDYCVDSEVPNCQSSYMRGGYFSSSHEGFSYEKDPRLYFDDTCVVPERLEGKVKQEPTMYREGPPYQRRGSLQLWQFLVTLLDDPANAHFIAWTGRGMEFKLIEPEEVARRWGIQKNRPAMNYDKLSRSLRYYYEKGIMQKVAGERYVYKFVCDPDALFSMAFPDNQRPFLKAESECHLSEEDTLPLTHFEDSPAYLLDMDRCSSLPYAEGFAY
Outline: as §1

HSF1 = HSF1 (Homo sapiens, UniProt Q00613 1-529); settings: protein: recombinant; tags: N-terminal GST; chain copies: 3; dsDNA, one strand shown
HSF1, sequence (Q00613 whole entry): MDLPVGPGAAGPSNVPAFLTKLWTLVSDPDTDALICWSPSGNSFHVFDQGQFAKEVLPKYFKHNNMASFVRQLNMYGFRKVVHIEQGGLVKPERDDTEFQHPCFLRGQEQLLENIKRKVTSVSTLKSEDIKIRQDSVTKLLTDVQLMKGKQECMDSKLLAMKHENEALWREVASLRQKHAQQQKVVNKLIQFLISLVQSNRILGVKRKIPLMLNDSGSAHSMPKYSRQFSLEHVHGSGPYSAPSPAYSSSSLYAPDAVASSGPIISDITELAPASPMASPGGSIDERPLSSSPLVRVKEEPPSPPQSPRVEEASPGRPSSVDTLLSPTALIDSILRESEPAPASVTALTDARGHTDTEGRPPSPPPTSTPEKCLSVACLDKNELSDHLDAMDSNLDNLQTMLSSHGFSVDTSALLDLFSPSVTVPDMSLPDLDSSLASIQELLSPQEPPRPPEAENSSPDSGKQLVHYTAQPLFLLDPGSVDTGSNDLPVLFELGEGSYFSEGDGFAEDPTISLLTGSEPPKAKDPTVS
Outline: as §1

SPIC = molecular target: T8, SPIC (Homo sapiens, UniProt Q8N5J4 1-248); settings: protein: recombinant; tags: N-terminal GST; dsDNA, one strand shown
T8 sequence: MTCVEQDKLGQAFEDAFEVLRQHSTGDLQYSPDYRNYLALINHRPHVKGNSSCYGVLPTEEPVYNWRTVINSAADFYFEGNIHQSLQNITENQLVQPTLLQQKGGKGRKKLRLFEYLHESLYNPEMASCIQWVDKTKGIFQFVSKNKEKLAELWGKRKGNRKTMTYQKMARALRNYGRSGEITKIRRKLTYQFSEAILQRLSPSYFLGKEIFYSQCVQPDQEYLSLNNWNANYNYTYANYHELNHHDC
Outline: as §1

ELF4 = ELF4 (Homo sapiens, UniProt Q99607 1-663); settings: protein: recombinant; tags: N-terminal GST; dsDNA, one strand shown
ELF4, sequence (Q99607 whole entry): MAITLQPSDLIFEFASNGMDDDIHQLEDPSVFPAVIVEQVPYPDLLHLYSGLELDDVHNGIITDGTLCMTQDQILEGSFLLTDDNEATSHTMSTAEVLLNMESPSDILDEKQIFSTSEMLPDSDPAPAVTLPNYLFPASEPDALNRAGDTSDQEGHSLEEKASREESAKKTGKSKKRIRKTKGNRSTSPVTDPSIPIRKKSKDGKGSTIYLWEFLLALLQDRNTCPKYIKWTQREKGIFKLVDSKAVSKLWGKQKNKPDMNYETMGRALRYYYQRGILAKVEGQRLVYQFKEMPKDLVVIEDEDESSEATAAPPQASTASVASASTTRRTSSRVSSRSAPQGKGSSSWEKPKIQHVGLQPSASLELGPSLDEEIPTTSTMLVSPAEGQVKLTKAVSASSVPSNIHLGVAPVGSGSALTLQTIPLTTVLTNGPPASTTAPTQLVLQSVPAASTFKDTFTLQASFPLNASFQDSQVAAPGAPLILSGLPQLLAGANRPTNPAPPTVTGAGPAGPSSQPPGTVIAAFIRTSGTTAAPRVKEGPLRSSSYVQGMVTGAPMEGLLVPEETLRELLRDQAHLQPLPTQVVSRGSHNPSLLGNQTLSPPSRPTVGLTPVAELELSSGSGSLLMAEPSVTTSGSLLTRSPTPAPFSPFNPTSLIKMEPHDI
Outline: as §1

ELK4 = molecular target: T9, ELK4 (Homo sapiens, UniProt P28324-2 1-405); settings: protein: recombinant; tags: N-terminal GST; dsDNA, one strand shown
T9 sequence: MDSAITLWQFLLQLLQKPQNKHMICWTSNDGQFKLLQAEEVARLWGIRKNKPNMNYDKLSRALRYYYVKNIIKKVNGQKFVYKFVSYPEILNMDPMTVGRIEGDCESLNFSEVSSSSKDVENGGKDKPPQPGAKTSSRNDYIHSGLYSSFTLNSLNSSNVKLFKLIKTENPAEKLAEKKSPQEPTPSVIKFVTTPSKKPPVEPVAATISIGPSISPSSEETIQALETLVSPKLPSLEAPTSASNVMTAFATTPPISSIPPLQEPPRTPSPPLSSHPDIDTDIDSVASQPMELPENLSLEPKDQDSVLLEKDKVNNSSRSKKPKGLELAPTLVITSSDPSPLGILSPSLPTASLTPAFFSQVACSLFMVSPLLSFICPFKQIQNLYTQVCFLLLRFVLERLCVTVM
Outline: as §1

ETV2 = molecular target: T10, ETV2 (Homo sapiens, UniProt O00321 1-342); settings: protein: recombinant; tags: N-terminal GST; dsDNA, one strand shown
T10 sequence: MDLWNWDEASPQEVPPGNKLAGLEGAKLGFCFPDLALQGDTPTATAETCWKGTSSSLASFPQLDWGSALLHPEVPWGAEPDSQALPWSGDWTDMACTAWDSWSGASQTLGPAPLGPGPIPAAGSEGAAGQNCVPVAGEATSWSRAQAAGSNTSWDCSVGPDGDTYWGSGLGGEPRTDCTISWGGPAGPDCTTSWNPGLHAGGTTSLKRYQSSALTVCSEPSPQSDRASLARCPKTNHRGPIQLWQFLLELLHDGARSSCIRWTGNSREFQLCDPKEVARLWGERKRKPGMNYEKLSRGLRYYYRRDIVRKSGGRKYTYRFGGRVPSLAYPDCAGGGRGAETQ
Outline: as §1

ELF3 = molecular target: T11, ELF3 (Homo sapiens, UniProt P78545 1-371); settings: protein: recombinant; tags: N-terminal GST; dsDNA, one strand shown
T11 sequence: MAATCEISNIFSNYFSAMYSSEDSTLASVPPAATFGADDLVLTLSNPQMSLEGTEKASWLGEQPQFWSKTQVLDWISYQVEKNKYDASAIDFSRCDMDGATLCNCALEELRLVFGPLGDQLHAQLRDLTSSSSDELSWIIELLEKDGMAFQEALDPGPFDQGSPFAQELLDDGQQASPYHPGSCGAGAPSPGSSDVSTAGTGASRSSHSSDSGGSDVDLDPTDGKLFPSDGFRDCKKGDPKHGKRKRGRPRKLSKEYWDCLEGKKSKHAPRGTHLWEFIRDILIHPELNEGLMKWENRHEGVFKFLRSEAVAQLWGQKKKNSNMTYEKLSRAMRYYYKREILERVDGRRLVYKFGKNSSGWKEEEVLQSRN
Outline: as §1

ETV1 = ETV1 (Homo sapiens, UniProt P50549 1-477); settings: protein: recombinant; tags: N-terminal GST; dsDNA, one strand shown
ETV1, sequence (P50549 whole entry): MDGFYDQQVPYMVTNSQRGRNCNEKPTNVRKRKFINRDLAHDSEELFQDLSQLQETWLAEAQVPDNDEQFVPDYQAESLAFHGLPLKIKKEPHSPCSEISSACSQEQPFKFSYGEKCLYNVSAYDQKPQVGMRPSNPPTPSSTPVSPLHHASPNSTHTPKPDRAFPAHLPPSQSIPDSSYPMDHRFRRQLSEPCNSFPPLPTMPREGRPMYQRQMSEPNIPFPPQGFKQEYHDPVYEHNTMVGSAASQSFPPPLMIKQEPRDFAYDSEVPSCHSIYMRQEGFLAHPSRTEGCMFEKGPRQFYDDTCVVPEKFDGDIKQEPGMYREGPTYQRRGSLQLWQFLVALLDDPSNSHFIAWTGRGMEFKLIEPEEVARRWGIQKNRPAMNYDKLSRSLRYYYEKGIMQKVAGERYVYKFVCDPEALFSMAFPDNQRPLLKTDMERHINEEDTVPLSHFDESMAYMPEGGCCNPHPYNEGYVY
Outline: as §1

Q: Which binding signal (FLI1) does the source give for GTACAT here?
A: 1.4 fold enrichment (6-mer frequency, TF over GST control)

Q: What about the binding signal (ELK1) of the same sequence?
A: 1.35 fold enrichment (6-mer frequency, TF over GST control)

Q: What about the binding signal (GABPA) of the same sequence?
A: 1.17 fold enrichment (6-mer frequency, TF over GST control)

Q: And the binding signal (ERG)?
A: 1.35 fold enrichment (6-mer frequency, TF over GST control)

Q: And the binding signal (ELF1)?
A: 1.36 fold enrichment (6-mer frequency, TF over GST control)

Q: And the binding signal (EHF)?
A: 1.26 fold enrichment (6-mer frequency, TF over GST control)

Q: What about the binding signal (SPI1) of the same sequence?
A: 1.28 fold enrichment (6-mer frequency, TF over GST control)

Q: And the binding signal (SPIB)?
A: 1.36 fold enrichment (6-mer frequency, TF over GST control)

Q: And the binding signal (ELK3)?
A: 1.44 fold enrichment (6-mer frequency, TF over GST control)

Q: And the binding signal (FEV)?
A: 1.35 fold enrichment (6-mer frequency, TF over GST control)

Q: And the binding signal (ETV5)?
A: 1.37 fold enrichment (6-mer frequency, TF over GST control)

Q: And the binding signal (HSF1)?
A: 1.04 fold enrichment (6-mer frequency, TF over GST control)

Q: And the binding signal (SPIC)?
A: 1.36 fold enrichment (6-mer frequency, TF over GST control)

Q: And the binding signal (ELF4)?
A: 1.36 fold enrichment (6-mer frequency, TF over GST control)

Q: What about the binding signal (ELK4) of the same sequence?
A: 1.23 fold enrichment (6-mer frequency, TF over GST control)

Q: And the binding signal (ETV2)?
A: 1.22 fold enrichment (6-mer frequency, TF over GST control)

Q: And the binding signal (ELF3)?
A: 1.28 fold enrichment (6-mer frequency, TF over GST control)

Q: And the binding signal (ETV1)?
A: 1.24 fold enrichment (6-mer frequency, TF over GST control)
